Compound activity (PubChem)
Only some compounds are listed: those with a hit (about 11% of all), similar ones and a draw of the others.
AMA1-RON2 inh = disrupts binding of P. falciparum AMA1 to RON2; Potency, µM (series often up to 58.2 µM), hits mostly inhibitors; AlphaScreen AMA1-biotinylated RON2 peptide binding; actives 0.2% (n = 360,000); also: nearly all actives have a fitted effect of over 45% in size
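AMA1 (3D7) with his tag at 25 nM final met compounds first, then biotinylated RON2 peptide at 25 nM; detection used donor plus acceptor beads, 10 µg/mL apiece, read by AlphaScreen after 30 min at room temperature.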
Pf growth 96h = P. falciparum growth inhibition at 96 hours; P. falciparum luciferase reporter growth, 96 h; Potency, µM (top dose mostly 28.7 µM), hits mostly inhibitors; actives 6.9% (n = 320,000)
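Readout is luminescence from an integrated firefly luciferase in P. falciparum. Red cells, 2% hematocrit and 0.05% parasitemia final, were cultured with compound through two parasite generations (96 hours) at 37 C, 5% CO2.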
Pf growth 48h = P. falciparum growth inhibition at 48 hours (one generation). P. falciparum luciferase growth in erythrocytes, 48 h. AID 504832. actives 5.9% (n = 310,000). Potency, µM (top dose mostly 28.7 µM), actives largely listed as inhibitors
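Growth was read as firefly luciferase luminescence after a 48 h, 37 C, 5% CO2 exposure of compounds to reporter-bearing P. falciparum cultures (0.1% parasitemia, 2% hematocrit final) in Albumax-supplemented RPMI 1640.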
HCV inh = blocks hepatitis C virus; Huh7.5.1 HCVcc-Cre infection, luciferase reporter, 44 h; actives 3.4% (n = 340,000); Potency, µM (highest dose often 41.8 µM), usual class: inhibitors
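HCVcc-Cre virus at an moi near 0.5 was added right after compound to cells cultured 4 h from seeding (1,000 cells/well). Luciferase activity was determined 44 h later, 15 min after substrate addition at RT.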
Numbers stand for hits; - = inactive; ? = inconclusive; . = no result given; [ ] = remark or other dose. Calls follow the shape of the dose curve; as a rule, active = well fitted curve in the direction sought with a large enough effect; inconclusive = small, poorly fitted or top-dose-only effect, or another doubt; inactive = no such curve, though single readings can be large; an effect the other way counts as inactive or inconclusive.

SMILES	AMA1-RON2 inh	Pf growth 96h	Pf growth 48h	HCV inh
CCCNC(=O)NC(=O)CSc1nc2ccccc2c(=O)n1Cc1ccncc1	-	13µM	?	-
COc1cc2cc(CN(CCCN3CCOCC3)C(=O)Nc3ccc(F)cc3)c(=O)[nH]c2cc1OC	-	-	13µM	-
CCc1nc2ccccc2c(NC(=O)CN2CCC(C)CC2)c1C	-	7.38µM	-	-
CCN1C(=NCc2cc(OC)c(OC)c(OC)c2)N[C@@H](c2cccc(F)c2)C(C(=O)OC)=C1C	.	10µM	5.2µM	.
COc1ccc(OC)c(-c2cc(C(=O)Nc3c(C)nn(Cc4ccccc4C)c3C)no2)c1	-	-	5.2µM	3.2µM
CCc1ccc2oc(C(=O)Nc3nonc3CC)c(C)c2c1	-	-	-	?
COc1ccc(C2=C(SC)CC2=NC(C)(C)C)cc1	-	-	-	-
O=C(O)CC(SCC(=O)Nc1ccc(Cl)c(S(=O)(=O)N2CCOCC2)c1)C(=O)O (stereo unspecified)	-	-	-	-
CCc1ccc2[nH]c(=O)c(CN(CCCN3CCOCC3)C(=O)Nc3cccc(Cl)c3)cc2c1	-	.	5.2µM	10µM
CCOCCCNC(=O)c1ccc2c(c1)ncn2-c1cccc(C)c1	-	-	-	?
Oc1c(Cl)cccc1C=Nc1cc(C(F)(F)F)ccc1N1CCCC1	-	?	?	-
CC(C)N(CCn1c(SCC(=O)Nc2cccnc2Cl)nc2ccccc2c1=O)C(C)C	-	5.86µM	?	?
CC(C)(C)CC(C)(C)c1ccc(O)c(CN2CCN(CCC#N)CC2)c1	-	.	1.65µM	-
COc1ccc(Nc2nc(NC(C)(C)C)nc(N3CCCC3)n2)c(OC)c1	?	4.7µM	.	5.6µM
Cc1ccc(NC(=O)OC(C)N2CCCCC2)cc1NC(=O)OC(C)N1CCCCC1 (stereo unspecified)	-	.	.	25µM
O=C(Nc1ccccc1)N1CCCC(c2nc(-c3cccs3)no2)C1 (stereo unspecified)	-	.	-	?
CC1=C(C(=O)OCCBr)C(c2cccc3ccccc23)NC(=O)N1 (stereo unspecified)	-	?	.	-
O=C(c1cccs1)N(Cc1ccco1)C1CCS(=O)(=O)C1 (stereo unspecified)	-	5.22µM	-	-
CCCOC(=O)c1ccc(NC(=O)c2ccccc2[N+](=O)[O-])cc1	-	?	-	?
COC(=O)c1sc(N/N=C/c2ccc(C(C)C)cc2)nc1C	-	?	9.3µM	?
CCNC(=S)N(Cc1ccc2c(c1)OCO2)C1CC(=O)N(c2ccc(F)cc2)C1=O (stereo unspecified)	-	?	9.28µM	-
CSCCC(NC(=O)c1ccccc1)C(=O)NCc1ccco1 (stereo unspecified)	-	-	-	-
Cn1nnc(NC(=S)NC(=O)c2cccc3c(Cl)cccc23)n1	-	?	?	-
Cc1ccc(NC(=O)COc2cccc3ccccc23)c(O)c1	-	4.7µM	5.2µM	?
O=C(Nc1ccccc1)Nc1nnc(CSCc2ccccc2Cl)s1	-	?	-	-
SMILES	AMA1-RON2 inh	Pf growth 96h	Pf growth 48h	HCV inh
O=C(CNc1cccc(S(=O)(=O)N2CCOCC2)c1)Nc1ccc(C(F)(F)F)cc1	-	7.38µM	6.57µM	?
COC(=O)c1ccc(CSCc2ccc(C(=O)OC)o2)o1	-	-	-	-
CCOC(=O)C1=C(COC(=O)c2ccc(Br)c(S(=O)(=O)N3CCOCC3)c2)NC(=O)NC1C (stereo unspecified)	-	.	.	?
CCN1CCN(C(=O)c2ccc(COc3cccc(Cl)c3)o2)CC1	-	-	-	?
Cc1ccc(NC(=O)CCc2nnc3ccc(N4CCC5(CC4)OCCO5)nn23)cc1F	-	-	?	-
COC(=O)c1ccc(CN2C(=O)C3CCCCC3C2=O)o1 (stereo unspecified)	-	-	3.29µM	-
O=c1[nH]c(C2CCN(S(=O)(=O)c3cccc(Cl)c3)CC2)nc2c1nnn2Cc1ccccc1	-	-	?	-
CCOC(=O)N1CCC(NC(=O)c2cc(C(=O)NC3CCN(Cc4ccccc4)CC3)ccc2CO)CC1	-	10µM	-	-
COc1ccc(C(CNC(=O)c2oc3ccc(OC)cc3c2C)N2CCCC2)cc1 (stereo unspecified)	-	9.3µM	8.3µM	?
Cc1cc(C)c(S(=O)(=O)N2CCC3(CC2)OCCN3S(=O)(=O)c2cccs2)c(C)c1	-	?	?	11µM
Cc1ccccc1NC(=O)Cc1nc(COC(=O)c2ccc(O)cc2O)cs1	-	?	-	.
Fc1cccc(Cl)c1CNCCCSc1ncccn1	-	13µM	-	-
CCOC(=O)c1cccc(NC(=O)CSc2nnc(COc3ccccc3C)o2)c1	-	7.38µM	-	-
N#Cc1ccccc1NC(=O)c1ccc2c(c1)OCCO2	-	-	-	-
COC(=O)c1c(-c2ccc(F)cc2)noc1N	-	4.7µM	-	-
CCOC(=O)c1c(C)c(C(=O)NCc2ccco2)c(C)n1CC	-	-	-	-
CCOC(=O)C1(CCCc2ccccc2)CCN(C(=O)c2n[nH]c(CC)c2C)CC1	-	.	.	.
CC1=NN(c2nc(-c3ccc(C)cc3)cs2)C(=O)C1N=Nc1cccc(O)c1 (stereo unspecified)	-	-	-	-
COc1ccc(CNCc2cccc(Oc3ccccc3)c2)cc1	-	3.7µM	-	?
O=C(O)CCC(CNS(=O)(=O)c1ccccc1)C(F)(F)F (stereo unspecified)	-	?	-	-
COc1ccc(CCNC(=O)COC(=O)c2cc(OC)c(OC)cc2OC)cc1OC	-	-	-	-
O=C1CC(c2ccccc2)CC(O)=C1C=NCc1ccc(Cl)c(Cl)c1 (stereo unspecified)	-	?	-	-
Cc1ccc(NS(=O)(=O)c2ccc(C(=O)N3CCCN(C)CC3)cc2)cc1	-	-	-	?
COC1CCCCC1Nc1cccc(SC)c1 (stereo unspecified)	-	.	-	-
O=C(CCC(=O)Nc1ccccc1Cl)NNC(=S)Nc1ccccc1C(F)(F)F	-	2.1µM	-	-
SMILES	AMA1-RON2 inh	Pf growth 96h	Pf growth 48h	HCV inh
Cc1nc(N)sc1-c1csc(Nc2cccc(C(=O)O)c2)n1	-	-	-	-
O=c1[nH]c(C2CCN(S(=O)(=O)Cc3ccccc3)CC2)nc2c1nnn2Cc1ccccc1	-	-	9.3µM	-
CCOCCn1c(=O)c2c(nc3n2CCCN3CCc2ccccc2)n(C)c1=O	-	15µM	?	-
CCOc1ccc2nc3sc(C(=O)N4CCN(C)CC4)c(N)c3cc2c1	-	.	?	11µM
CSCCNC(=O)C1(C)CCN1C(=O)c1cc(C)n(C)n1 (stereo unspecified)	-	.	.	.
C(CNC1C2CC3CC(C2)CC1C3)CN1CCOCC1 (stereo unspecified)	-	-	-	-
COc1nc(NC(C)(C)C)nc(Oc2ccc(=O)n(C)n2)n1	-	12µM	.	-
O=C(CN1CCN(c2cccc(C(F)(F)F)c2)CC1)Nc1ccc2c(c1)OCCCO2	-	.	.	.
CC(C)C(=O)N1CCC1(C)C(=O)Nc1ccccc1OC(F)F (stereo unspecified)	-	.	.	.
COc1cc(C(=O)O/N=C2\C=CC(=O)C=C2C)cc(OC)c1OC	-	-	-	-
COc1cc(C2Nc3cc(C)c(C)cc3NC3=C2C(=O)CC(C)(C)C3)ccc1OC(C)=O (stereo unspecified)	-	?	-	-
